Laboratory results as given in PubChem BioAssay (NCATS).
Inconclusive results are not listed. Activity calls are given as the source filed them. Unless noted, calls come from the whole dose curve; as a rule, active = well fitted curve in the direction sought with a large enough effect; inconclusive = small, poorly fitted or top-dose-only effect, or another doubt; inactive = no such curve, though single readings can be large; an effect the other way counts as inactive or inconclusive.

Assays:
[1] = Cell Viability - HepG2 (AID 433; calls by dose curve;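 note: potency is the fitted concentration of half-maximal effect; potency for ATP loss meaning cytotoxicity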); conditions: qHTS
Method in brief: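 Cytotoxicity is scored as loss of intracellular ATP in HepG2 cells exposed to compounds for 40 h. Concentration-response curves, normalized to DMSO and 100 uM tamoxifen, give AC50 values.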

[2] = Cell Viability - Mesenchymal (AID 546); conditions: mesenchymal cells viability, qHTS; activity change, negative = cytotoxicity: at 91.7 µM (top of the series);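 note: cells exposed to compound for 40 hours before reading; 0% = DMSO only and -100% = 100 µM tamoxifen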
Method in brief: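 Normal human renal glomerulus-derived kidney mesenchymal cells, 1000 per well in complete medium, were treated with compounds for 40 hr at 37 °C. Viability was read as intracellular ATP by CellTiter-Glo luminescence; AC50 values came from Hill-equation fits of qHTS concentration-response data.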

[3] = Cell Viability - LYMP1-003 - Assay at 40 hr (AID 964); conditions: LYMP1-003 lymphoblastoid viability; series mostly up to 92.2 µM; note: % is set by controls: 0 for no effect and ±100 for the full control effect; nearly all actives have a fitted effect of over 60% in size
Method in brief: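 LYMP1-003 human lymphoblastoid cells, 2500/well, preincubated 5 h at 37 C, then treated with compound for 40 h at 37 C. Intracellular ATP read by CellTiter-Glo luminescence after 30 min at room temperature; AC50 from Hill-equation fits.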

[4] = Cell Viability - LYMP2-013 (AID 970); conditions: LYMP2-013 lymphoblastoid cells viability; series mostly up to 92.2 µM;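 note: 0% = DMSO only and full inhibition = tetraoctylammonium bromide control; nearly all actives have a fitted effect of over 55% in size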
Method in brief: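 Human lymphoblastoid LYMP2-013 cells, 2500/well, treated 24 h at 37 C in complete medium; viability as intracellular ATP by CellTiter-Glo luminescence after 30 min. AC50 from Hill fits of qHTS concentration-response.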

[5] = Cell Viability - LYMP2-017 (AID 972); conditions: LYMP2-017 lymphoblastoid cell viability; series mostly up to 92.2 µM; note: % is set by controls: 0 for no effect and ±100 for the full control effect; nearly all actives have a fitted effect of over 55% in size
Method in brief: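 LYMP2-017 human lymphoblastoid cells (2500/well) settled 5 hr at 37 C, then exposed to compound 24 hr at 37 C in complete medium. Viability taken as intracellular ATP by CellTiter-Glo luminescence after 30 min at RT; AC50 from Hill fits.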

[6] = Cell Viability - LYMP2-021 (AID 974); conditions: LYMP2-021 lymphoblastoid cells viability; series mostly up to 92.2 µM;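 note: compound exposure lasts 24 hours at 37 °C; % is set by controls: 0 for no effect and ±100 for the full control effect; nearly all actives have a fitted effect of over 55% in size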
Method in brief: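 Human lymphoblastoid LYMP2-021 cells, 2500/well in complete medium, treated 24 hours at 37 C. Intracellular ATP by CellTiter-Glo luminescence (30 min, RT); AC50 from Hill fits of concentration-response.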

[7] = Cell Viability - LYMP2-023 (AID 975); conditions: LYMP2-023 lymphoblastoid cell viability; series mostly up to 92.2 µM;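 note: cellular ATP measured by luciferase luminescence as viability proxy; plate controls were DMSO only for no effect and 92 µM tetraoctylammonium bromide control for full effect; nearly all actives have a fitted effect of over 55% in size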
Method in brief: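 LYMP2-023 human lymphoblastoid cells, 2500/well, preincubated 5 hr at 37 C, then compound-treated 24 hr at 37 C in complete medium. CellTiter-Glo luminescence (ATP) after 30 min at room temperature; AC50 from Hill-equation fits; tetraoctylammonium bromide positive control.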

[8] = Cell Viability - LYMP2-025 (AID 976); conditions: LYMP2-025 lymphoblastoid cell viability; series mostly up to 92.2 µM;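 note: plate controls were DMSO only for no effect and tetraoctylammonium bromide control for full effect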
Method in brief: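 Human lymphoblastoid LYMP2-025 cells, 2500/well, exposed 24 h at 37 C in complete medium in 1536-well qHTS. Viability as cellular ATP by CellTiter-Glo luminescence; AC50 from Hill fits of concentration-response data.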

[9] = Cell Viability - LYMP2-002 (AID 977); conditions: LYMP2-002 lymphoblastoid cell viability, qHTS; series mostly up to 92.2 µM;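 note: plate controls were DMSO only for no effect and 92 µM tetraoctylammonium bromide for full effect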
Method in brief: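 Luminescent ATP readout (CellTiter-Glo, 30 min room temperature) after 24 h compound exposure at 37 C of a human lymphoblastoid line, 2500 cells/well. AC50 values derived by standard Hill fitting of qHTS concentration-response data.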

[10] = Cell Viability - LYMP2-012 (AID 982); conditions: LYMP2-012 lymphoblastoid cell viability qHTS; series mostly up to 92.2 µM
[11] = Cell Viability - LYMP2-014 (AID 983); conditions: LYMP2-014 lymphoblastoid cells, viability qHTS; series mostly up to 92.2 µM;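 note: plate controls were DMSO only for no effect and 92 µM tetraoctylammonium bromide for full effect; nearly all actives have a fitted effect of over 50% in size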
Method in brief: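 LYMP2-014 human lymphoblastoid cells, 2500/well, treated 24 h at 37 C in complete medium; viability by CellTiter-Glo ATP luminescence after 30 min at room temperature. AC50 from Hill fits of qHTS concentration-response; tetraoctylammonium bromide positive control.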

[12] = Cell Viability - LYMP2-016 (AID 984); conditions: LYMP2-016 lymphoblastoid cell viability, qHTS; series mostly up to 92.2 µM
Method in brief: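 Acute toxicity in a Coriell human lymphoblastoid line is scored as loss of intracellular ATP over 24 h of treatment in complete medium. CellTiter-Glo signal is fitted across concentrations with the Hill equation to give AC50.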

[13] = Cell Viability - LYMP2-018 (AID 985); conditions: LYMP2-018 lymphoblastoid cells, viability (qHTS); series mostly up to 92.2 µM;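 note: compound exposure lasted 24 hr at 37 °C; plate controls were DMSO only for no effect and tetraoctylammonium bromide at 92 µM for full effect; nearly all actives have a fitted effect of over 50% in size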
Method in brief: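 Human lymphoblastoid LYMP2-018 cells, 2500/well, settled 5 hr at 37 C then exposed to compound 24 hr at 37 C; intracellular ATP measured by CellTiter-Glo luminescence. AC50 from Hill-equation concentration-response fits.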

[14] = Cell Viability - LYMP2-020 (AID 986); conditions: series mostly up to 92.2 µM
Method in brief: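 Human lymphoblastoid LYMP2-020 cells (2500/well) preincubated 5 h at 37 C, then treated 24 h at 37 C. Viability measured as intracellular ATP by CellTiter-Glo luminescence after 30 min at room temperature; AC50 from Hill fits.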

[15] = Cell Viability - LYMP2-022 (AID 987); conditions: LYMP2-022 lymphoblastoid cell viability; series mostly up to 92.2 µM
Method in brief: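 LYMP2-022 lymphoblastoid cells (2500/well, complete medium) were treated with compounds for 24 hours at 37 C; intracellular ATP was then read by CellTiter-Glo luminescence after 30 min at room temperature. AC50 values were derived from Hill-equation fits.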

[16] = Cell Viability - LYMP2-024 (AID 988); conditions: LYMP2-024 lymphoblastoid cell viability; series mostly up to 92.2 µM;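 note: plate controls were DMSO only for no effect and 92 µM tetraoctylammonium bromide for full effect; nearly all actives have a fitted effect of over 60% in size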
Method in brief: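 Human lymphoblastoid LYMP2-024 cells (2500/well) rested 5 hr, then treated with compound for 24 hr at 37 C in complete medium. Viability was measured as intracellular ATP by CellTiter-Glo luminescence. AC50 values came from Hill-equation fits.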

[17] = Cell Viability - LYMP1-002 - Assay at 40 hr (AID 994); conditions: LYMP1-002 lymphoblastoid cell viability; series mostly up to 92.2 µM;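 note: 0% = DMSO only and full inhibition = 92 µM tetraoctylammonium bromide; nearly all actives have a fitted effect of over 60% in size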
Method in brief: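 LYMP1-002 human lymphoblastoid cells (2500/well, complete medium) were treated with compounds for 40 hr at 37 C. Intracellular ATP was measured by CellTiter-Glo luminescence, and AC50 values came from Hill-equation fits of concentration-response data; tetraoctylammonium bromide was the positive control.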

[18] = qHTS assay for small molecule antagonists of retinoid X receptor alpha signaling (AID 588546; active = well fitted inhibition curve with a large enough effect in the signal ratio, with a control signal flat, not every such curve was filed as active; the % refers to the signal ratio;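 note: cells stimulated with 9-cis-retinoic acid as agonist; % is set by controls: 0 for no effect and ±100 for the full control effect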); conditions: HEK293T RXRa-UAS-bla, beta-lactamase ratio, antagonist mode; measured here: W530 green channel, cytotoxicity proxy
Method in brief: (§1)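 Beta-lactamase reporter inhibition, read as CCF4 fluorescence ratio (ex 405, em 460/530 nm) after 2 h at RT. HEK293T UAS-bla cells, 2500/well, were stimulated with 9-cis-RA at 500 or 100 nM final alongside test compound for 18 h at 37 C.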

[19] = molecular target: Retinoic acid receptor RXR-alpha (Homo sapiens) (UniProt P19793); test: as above; conditions: HEK293T RXRa-UAS-bla, beta-lactamase ratio, antagonist mode
Sequence of Retinoic acid receptor RXR-alpha (Homo sapiens) (P19793 whole entry, looked up): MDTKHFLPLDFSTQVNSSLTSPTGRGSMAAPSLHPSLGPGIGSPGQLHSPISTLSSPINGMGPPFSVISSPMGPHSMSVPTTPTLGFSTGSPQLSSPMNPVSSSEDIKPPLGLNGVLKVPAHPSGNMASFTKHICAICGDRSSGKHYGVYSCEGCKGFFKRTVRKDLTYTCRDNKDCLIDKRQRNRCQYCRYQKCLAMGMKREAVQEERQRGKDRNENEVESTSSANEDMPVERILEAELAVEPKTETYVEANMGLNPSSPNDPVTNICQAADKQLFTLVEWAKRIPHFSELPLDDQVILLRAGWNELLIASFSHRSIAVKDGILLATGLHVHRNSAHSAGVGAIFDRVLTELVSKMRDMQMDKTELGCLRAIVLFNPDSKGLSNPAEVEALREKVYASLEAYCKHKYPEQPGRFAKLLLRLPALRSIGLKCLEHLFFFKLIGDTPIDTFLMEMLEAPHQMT
Method in brief: as §1

[20] = qHTS assay for environmental chemicals that activate the Aryl hydrocarbon Receptor (AhR) signaling pathway (AID 651777); conditions: 1A2-DRE human hepatoma cells, luciferase, 24 h; activation: stronger effect = higher value; note: % of control where 0% means no effect; nearly all actives have a fitted effect of over 15% in size
Method in brief: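 Human hepatoma 1A2-DRE cells stably carrying a DRE/CYP1A2 promoter–luciferase reporter, 1,200 cells/well, exposed to compound 24 hr at 37 C. Luciferase read by One-Glo luminescence after 30 min at room temperature; increased signal marks AhR activation.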

COc1ccc(C)cc1N
-0.963%: max response [18]
inactive: Potency [1] > 92 µM | Potency [2] | Potency [3] | Potency [4] | Potency [5] | Potency [6] | Potency [7] | Potency [8] | Potency [9] | Potency [10] | Potency [11] | Potency [12] | Potency [13] | Potency [14] | Potency [15] | Potency [16] | Potency [17] | max response [19] 10.5% | activation [20] 3.33%

c1cc2c3c(c1)ccc1cccc(c13)C2
-1.55%: max response [18]
inactive: Potency [1] > 92 µM | Potency [2] | Potency [3] | Potency [4] | Potency [5] | Potency [6] | Potency [7] | Potency [8] | Potency [9] | Potency [10] | Potency [11] | Potency [12] | Potency [13] | Potency [14] | Potency [15] | Potency [16] | Potency [17] | max response [19] -11.6% | activation [20] -0.581%

Cc1ccccc1OCC1CO1 (centres undefined)
inactive: Potency [1] > 92 µM | Potency [2] | Potency [3] | Potency [4] | Potency [5] | Potency [6] | Potency [7] | Potency [8] | Potency [9] | Potency [10] | Potency [11] | Potency [12] | Potency [13] | Potency [14] | Potency [15] | Potency [16] | Potency [17] | max response [19] 0.471% | activation [20] -0.0777%
-1.65%: max response [18]

CCC(Cl)CC(Cl)C(Cl)C(Cl)C(Cl)C(C)Cl (centres undefined)
7.22%: max response [18]
inactive: Potency [1] > 92 µM | Potency [2] | Potency [3] | Potency [4] | Potency [5] | Potency [6] | Potency [7] | Potency [8] | Potency [9] | Potency [10] | Potency [11] | Potency [12] | Potency [13] | Potency [14] | Potency [15] | Potency [16] | Potency [17] | max response [19] -1.06% | activation [20] -0.274%

C=CC(C)(O)CCCC(C)CCCC(C)CCCC(C)C (centres undefined)
-10.2%: max response [18]
inactive: Potency [1] > 92 µM | Potency [2] | Potency [3] | Potency [4] | Potency [5] | Potency [6] | Potency [7] | Potency [8] | Potency [10] | Potency [11] | Potency [12] | Potency [13] | Potency [14] | Potency [15] | Potency [16] | Potency [17] | max response [19] 7.39% | activation [20] -0.417%
